Assay results taken from PubChem BioAssay AID1159580 (chemical genetic matrix, 2015).
Screen size: about 5,500 compounds; about 2,000 (36%) were called active. Roughly 18% stayed inconclusive and do not appear here. No stated cut-off is given here; in the data, active means normalized growth mostly below about 0.91 (no sharp cut-off); inconclusive means no clear call, values can overlap the other calls; inactive means mostly above about 0.92. The list shows a part of the results.

Assay: chemical genetic growth profiling, strain panel (AID 1159580);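 further: tested at 20 µM; growth read once vehicle control cultures reached saturation at 30 °C; 1 = growth at the plate median or of vehicle wells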
Conditions: S. cerevisiae deletion strains, growth OD

Measured: normalized growth

CC(=O)OC1CC[C@@]2(C)C(CCC3C2CC[C@]2(C)C(C4=CC(=O)OC4)C(OC(C)=O)CC32O)C1 (stereo not given in full)
active: locus YBR021W, strain FUR4, stronger effect = lower value 0.837
inactive: locus YAL013W, strain DEP1, stronger effect = lower value 0.988 | locus YAL021C, strain ccr4, stronger effect = lower value 0.989 | locus YAL026C, strain drs2, stronger effect = lower value 0.979 | locus YAL030W, strain snc1, stronger effect = lower value 0.998 | locus YBL061C, strain skt5, stronger effect = lower value 0.994 | locus YBR009C, strain hhf1, stronger effect = lower value 1 | locus YBR023C, strain chs3, stronger effect = lower value 0.995 | locus YBR171W, strain sec66, stronger effect = lower value 0.987 | locus YBR229C, strain ROT2, stronger effect = lower value 0.997 | locus YBR231C, strain swc5, stronger effect = lower value 0.979 | locus YBR279W, strain paf1, stronger effect = lower value 0.984 | locus YCL011C, strain gbp2, stronger effect = lower value 0.972 | locus YCL016C, strain dcc1, stronger effect = lower value 0.971 | locus YCL029C, strain bik1, stronger effect = lower value 1.01 | locus YCL069W, strain vba3, stronger effect = lower value 0.999 | locus YCR088W, strain abp1, stronger effect = lower value 0.999 | locus YDL005C, strain med2, stronger effect = lower value 0.972 | locus YDL035C, strain GPR1, stronger effect = lower value 1.01 | locus YDL040C, strain nat1, stronger effect = lower value 0.99 | locus YDL074C, strain BRE1, stronger effect = lower value 0.972 | locus YDL101C, strain DUN1, stronger effect = lower value 1 | locus YDL134C, strain PPH21, stronger effect = lower value 1.03 | locus YDL185W, strain tfp1, stronger effect = lower value 1.02 | locus YDL192W, strain arf1, stronger effect = lower value 1 | locus YDR001C, strain nth1, stronger effect = lower value 0.986 | locus YDR069C, strain doa4, stronger effect = lower value 0.942 | locus YDR101C, strain arx1, stronger effect = lower value 1.01 | locus YDR137W, strain rgp1, stronger effect = lower value 0.986 | locus YDR159W, strain sac3, stronger effect = lower value 1.03 | locus YDR162C, strain NBP2, stronger effect = lower value 1 | locus YDR195W, strain ref2 0.951 | locus YDR297W, strain sur2, stronger effect = lower value 0.989 | locus YDR318W, strain mcm21, stronger effect = lower value 0.992 | locus YDR334W, strain swr1, stronger effect = lower value 0.976 | locus YDR335W, strain msn5, stronger effect = lower value 0.978 | locus YDR388W, stronger effect = lower value 1.01 | locus YDR392W, strain spt3, stronger effect = lower value 1.01 | locus YDR502C, strain sam2, stronger effect = lower value 0.994 | locus YEL003W, strain gim4, stronger effect = lower value 0.988 | locus YEL037C, strain rad23, stronger effect = lower value 0.997 | locus YEL061C, strain CIN8 (second series), stronger effect = lower value 0.985 | locus YEL061C, strain CIN8, stronger effect = lower value 0.997 | locus YER015W, strain faa2, stronger effect = lower value 0.983 | locus YER016W, strain bim1, stronger effect = lower value 0.965 | locus YER110C, stronger effect = lower value 1.01 | locus YER111C, strain swi4, stronger effect = lower value 0.978 | locus YER155C, strain BEM2 (second series), stronger effect = lower value 1.01 | locus YER155C, strain BEM2, stronger effect = lower value 0.996 | locus YER167W, strain BCK2, stronger effect = lower value 0.997 | locus YFR010W, strain ubp6, stronger effect = lower value 1 | locus YGL078C, strain dbp3, stronger effect = lower value 1 | locus YGL086W, strain mad1, stronger effect = lower value 1 | locus YGL167C, strain pmr1, stronger effect = lower value 0.982 | locus YGL173C, strain kem1, stronger effect = lower value 0.987 | locus YGL227W, strain vid30, stronger effect = lower value 0.98 | locus YGL240W, strain doc1, stronger effect = lower value 0.99 | locus YGL248W, strain PDE1, stronger effect = lower value 0.995 | locus YGL253W, strain hxk2, stronger effect = lower value 0.964 | locus YGR135W, strain pre9, stronger effect = lower value 1.01 | locus YGR229C, strain SMI1, stronger effect = lower value 0.976 | locus YGR252W, strain gcn5, stronger effect = lower value 0.993 | locus YHR013C, strain ard1, stronger effect = lower value 0.943 | locus YHR027C, strain rpn1, stronger effect = lower value 0.97 | locus YHR079C, strain IRE1 (second series), stronger effect = lower value 1 | locus YHR094C, strain hxt1, stronger effect = lower value 1 | locus YHR129C, strain ARP1, stronger effect = lower value 1 | locus YHR142W, strain chs7, stronger effect = lower value 0.958 | locus YHR200W, strain rpn10, stronger effect = lower value 1.01 | locus YIL066C, strain RNR3, stronger effect = lower value 1.01 | locus YIL073C, strain SPO22, stronger effect = lower value 1.04 | locus YIL125W, strain kgd1, stronger effect = lower value 1.02 | locus YIR030C, strain dcg1, stronger effect = lower value 1 | locus YJL092W, strain hpr5, stronger effect = lower value 0.986 | locus YJL095W, strain BCK1 (second series), stronger effect = lower value 0.993 | locus YJL095W, strain BCK1, stronger effect = lower value 0.999 | locus YJL115W, strain asf1, stronger effect = lower value 0.959 | locus YJL129C, strain trk1, stronger effect = lower value 0.956 | locus YJL134W, strain LCB3, stronger effect = lower value 0.995 | locus YJL154C, strain vps35, stronger effect = lower value 0.975 | locus YJL164C, strain tpk1, stronger effect = lower value 1 | locus YJL166W, strain qcr8, stronger effect = lower value 0.957 | locus YJL168C, strain set2, stronger effect = lower value 1.01 | locus YJL187C, strain SWE1 (second series), stronger effect = lower value 0.99 | locus YJL187C, strain SWE1, stronger effect = lower value 0.982 | locus YJR075W, strain HOC1, stronger effect = lower value 0.997 | locus YKL009W, strain mrt4, stronger effect = lower value 1.01 | locus YKL068W, stronger effect = lower value 1.01 | locus YKL085W, strain MDH1 (second series), stronger effect = lower value 1.01 | locus YKL085W, strain MDH1, stronger effect = lower value 1.01 | locus YKL160W, strain elf1, stronger effect = lower value 0.975 | locus YKR001C, strain vps1, stronger effect = lower value 1.01 | locus YKR026C, strain gcn3, stronger effect = lower value 0.993 | locus YKR091W, strain srl3, stronger effect = lower value 0.974 | locus YLL001W, strain dnm1, stronger effect = lower value 0.998 | locus YLL026W, stronger effect = lower value 0.983 | locus YLL041C, strain sdh2, stronger effect = lower value 1 | locus YLR027C, strain aat2, stronger effect = lower value 0.983 | locus YLR039C, strain RIC1, stronger effect = lower value 1.02 | locus YLR058C, strain SHM2, stronger effect = lower value 1 | locus YLR102C, strain apc9, stronger effect = lower value 1.01 | locus YLR221C, strain rsa3, stronger effect = lower value 0.997 | locus YLR258W, strain gsy2, stronger effect = lower value 0.979 | locus YLR262C, strain YPT6 (second series), stronger effect = lower value 0.974 | locus YLR262C, strain YPT6, stronger effect = lower value 1.03 | locus YLR268W, strain sec22, stronger effect = lower value 1.01 | locus YLR320W, strain mms22, stronger effect = lower value 1.01 | locus YLR342W, strain FKS1 (second series), stronger effect = lower value 0.986 | locus YLR342W, strain FKS1, stronger effect = lower value 1.01 | locus YLR357W, strain rsc2, stronger effect = lower value 0.967 | locus YLR370C, strain arc18, stronger effect = lower value 0.974 | locus YLR371W, strain rom2, stronger effect = lower value 0.996 | locus YLR384C, strain iki3, stronger effect = lower value 0.971 | locus YLR418C, strain cdc73, stronger effect = lower value 1.03 | locus YML016C, strain PPZ1, stronger effect = lower value 1 | locus YML032C, strain rad52, stronger effect = lower value 1.01 | locus YML120C, strain ndi1, stronger effect = lower value 0.996 | locus YML124C, strain tub3, stronger effect = lower value 1.01 | locus YMR058W, strain fet3, stronger effect = lower value 0.977 | locus YMR078C, strain ctf18, stronger effect = lower value 1.02 | locus YMR125W, strain sto1, stronger effect = lower value 0.977 | locus YMR129W, stronger effect = lower value 0.981 | locus YMR205C, strain PFK2, stronger effect = lower value 0.994 | locus YMR223W, strain ubp8, stronger effect = lower value 1 | locus YMR231W, strain pep5, stronger effect = lower value 0.99 | locus YMR307W, strain GAS1, stronger effect = lower value 1.02 | locus YNL067W, strain RPL9B, stronger effect = lower value 1.01 | locus YNL071W, strain lat1, stronger effect = lower value 0.999 | locus YNL153C, strain GIM3, stronger effect = lower value 1 | locus YNL209W, strain ssb2, stronger effect = lower value 0.996 | locus YNL233W, strain BNI4, stronger effect = lower value 0.989 | locus YNL248C, strain rpa49, stronger effect = lower value 0.946 | locus YNL250W, strain rad50, stronger effect = lower value 1.02 | locus YNL271C, strain bni1, stronger effect = lower value 1.01 | locus YNL298W, strain CLA4, stronger effect = lower value 1.04 | locus YNL307C, strain MCK1, stronger effect = lower value 1.03 | locus YNL322C, strain KRE1 (second series), stronger effect = lower value 0.971 | locus YNR049C, strain mso1, stronger effect = lower value 0.959 | locus YNR052C, strain pop2, stronger effect = lower value 0.999 | locus YOL006C, strain TOP1, stronger effect = lower value 1.04 | locus YOL012C, strain htz1 0.875 | locus YOL147C, strain pex11, stronger effect = lower value 1.01 | locus YOR001W, strain rrp6, stronger effect = lower value 1.03 | locus YOR061W, strain CKA2, stronger effect = lower value 1.01 | locus YOR069W, strain VPS5, stronger effect = lower value 0.999 | locus YOR070C, strain gyp1, stronger effect = lower value 0.995 | locus YOR080W, strain dia2, stronger effect = lower value 0.973 | locus YOR083W, strain WHI5, stronger effect = lower value 0.977 | locus YOR106W, strain vam3, stronger effect = lower value 0.956 | locus YOR136W, strain idh2, stronger effect = lower value 1.02 | locus YOR144C, strain elg1, stronger effect = lower value 1.02 | locus YOR184W, strain ser1, stronger effect = lower value 1.02 | locus YOR265W, strain rbl2, stronger effect = lower value 0.999 | locus YOR270C, strain vph1, stronger effect = lower value 0.965 | locus YOR290C, strain snf2, stronger effect = lower value 0.955 | locus YOR316C, strain cot1, stronger effect = lower value 1.02 | locus YPL051W, strain arl3, stronger effect = lower value 0.98 | locus YPL078C, strain atp4, stronger effect = lower value 0.977 | locus YPL106C, strain sse1, stronger effect = lower value 0.997 | locus YPL240C, strain hsp82, stronger effect = lower value 0.982 | locus YPR119W, strain clb2, stronger effect = lower value 1.01 | locus YPR141C, strain kar3, stronger effect = lower value 1 | locus YPR163C, strain tif3, stronger effect = lower value 1.02 | locus YPR167C, strain met16, stronger effect = lower value 0.999 | strain wtn01, stronger effect = lower value 1.01
